Screening results as filed in PubChem BioAssay.
T cruzi growth-1: inhibitors of T. cruzi proliferation; T. cruzi beta-gal in NIH3T3, GalScreen luminescence, 90 h; inhibition, % at 8.34 µM; actives 5.9% (n = 77,000); AID 624255;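 active means mean inhibition above about 93%, with at least 55% of replicates each passing it, limit read from the data, passing the limit was not always enough; inconclusive means only one of those two conditions holds; inactive means neither condition holds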
C diff HTS: inhibitors of Clostridium difficile growth; Clostridium difficile clinical isolate growth, OD600, 24 h; stronger effect = lower value; growth activity, negative = inhibition, % at 16 µg/mL (by protocol); actives 0.25% (n = 86,000);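 active means mean growth activity at or below -80% and every replicate also at or below -80%; inconclusive means mean at or below -80% but some replicate above -80%; inactive means mean growth activity above -80%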;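 further: 0% = DMSO wells and -100% = levofloxacin 16 µg/mL wells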
Pf Dd2 growth: inhibitors of Plasmodium falciparum Dd2 growth; P. falciparum Dd2 growth, SYBR Green, 72 h; stronger effect = lower value; activity change, % at 10 µM; actives 2.3% (n = 94,000); in the data active means activity change below about -80%; inconclusive means no clear call, values can overlap the other calls
T cruzi growth-2: blocks T. cruzi growth in NIH3T3 host cells; shares compounds with T cruzi growth-1; T. cruzi beta-gal in NIH3T3, GalScreen luminescence, 90 h; inhibition, % at 8.35 µM; actives 72% (n = 5,600);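 active means mean replicate inhibition above about 95% and at least 55% of replicates individually reaching it, limit read from the data; inconclusive means only one of the two criteria is met; inactive means neither criterion is met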
T cruzi growth-3: inhibitors of T. cruzi proliferation; shares compounds with T cruzi growth-1; T. cruzi beta-gal in NIH3T3, GalScreen luminescence, 90 h; inhibition, % at 2.09 µM; actives 21% (n = 5,600); AID 651740;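 active means mean inhibition above about 95%, with at least 55% of replicates also reaching it, limit read from the data; inconclusive means meets just one of the two conditions; inactive means meets neither condition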;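 further: plate controls were neutral control median for no effect and positive control median for full effect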
NIH3T3 tox: cytotoxicity in mouse NIH/3T3 fibroblasts; shares compounds with T cruzi growth-1; NIH/3T3 viability, CellTiter-Glo ATP luminescence, 90 h; cytotoxicity (signal decrease), % at 8.35 µM; actives 14% (n = 5,600);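 active means mean signal decrease across replicates above about 35% based on untreated-well scatter, with enough replicates individually passing, limit read from the data; inconclusive means no rule stated though some were filed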;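 further: 0% = median of neutral control wells and 100% = median of positive control wells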
NIH3T3 tox 2: cytotoxicity in mouse NIH/3T3 fibroblasts; shares compounds with T cruzi growth-1; NIH/3T3 viability, CellTiter-Glo ATP luminescence, 90 h; inhibition, % at 24.9 µM; actives 56% (n = 5,600); AID 651744;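 active means mean loss of cell viability signal at or above a set limit, and enough replicates individually reaching it; inconclusive means meets only the mean limit or only the replicate share; inactive means meets neither condition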;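 further: 0% = median of neutral control wells and 100% = median of positive control wells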
Starred values were filed as active, the others as inactive; ? = inconclusive; . = no result given. Hits are enriched below; roughly 6.7% of the tested compounds scored in any of these assays.

SMILES	T cruzi growth-1	C diff HTS	Pf Dd2 growth	T cruzi growth-2	T cruzi growth-3	NIH3T3 tox	NIH3T3 tox 2
Cc1cccc(S(=O)(=O)N2C[C@H](O)COC[C@@H]3O[C@@H](CC(=O)Nc4ccc(-c5ccccc5)cc4)CC[C@H]32)c1	111.3*	15.2	-58.9	96.8*	?	59.7*	78.4*
C[C@@H]1CN([C@@H](C)CO)S(=O)(=O)c2ccc(-c3cncnc3)cc2O[C@@H]1CN(C)Cc1ccc(Oc2ccccc2)cc1	.	.	-15.0	.	.	.	.
O=S(=O)(c1ccc(F)cc1)N1CCCCN2[C@H](CO)[C@H](c3ccc(C#CC4CC4)cc3)[C@H]2C1	100.9*	55.9	-49.7	103.7*	82.8	42.9*	105.4*
C[C@@H]1CCCCO[C@@H](CN(C)S(=O)(=O)c2ccc(Cl)cc2)[C@H](C)CN([C@@H](C)CO)C(=O)c2cc(NC(=O)C3CCCCC3)ccc2O1	105.8*	-0.9	-72.8	105.3*	58.2	11.5	42.4*
Cc1cccc(-c2ccc([C@@H]3[C@@H](CO)N4C(=O)CN(C(=O)c5ccc6c(c5)OCO6)C[C@H]34)cc2)c1	.	-11.1	-6.4	.	.	.	.
O=C(C[C@@H]1CC[C@@H](NS(=O)(=O)c2ccc(F)cc2)[C@@H](CO)O1)N1CCc2ccccc2C1	11.1	-1.3	-2.5	.	.	.	.
CCCN(C)C[C@H]1Oc2cc(C#Cc3ccccc3F)ccc2S(=O)(=O)N([C@@H](C)CO)C[C@H]1C	93.4	3.8	-72.5	.	.	.	.
CC(=O)N1[C@@H]2Cn3c(ccc(C4=CCCC4)c3=O)[C@H]1[C@@H](C(=O)NC1CCCC1)[C@@H]2CO	.	0.0	14.3	.	.	.	.
C[C@H]1CN([C@@H](C)CO)C(=O)c2cc(-c3ccncc3)cnc2O[C@H]1CN(C)C(=O)c1ccc(F)cc1	63.5	1.6	-1.4	.	.	.	.
C[C@H](CO)N1C[C@H](C)[C@H](CN(C)Cc2ccc(-c3ccccc3)cc2)Oc2c(NC(=O)Nc3ccc4c(c3)OCO4)cccc2C1=O	46.0	3.3	-2.1	.	.	.	.
Cc1ccc(S(=O)(=O)N2CC[C@H]3[C@H](CO)Nc4ccc(-c5ccccc5F)cc4[C@H]32)cc1	?	-4.1	12.4	102.9*	86.5	46.4*	84.8*
O=C(N[C@@H]1CC[C@@H](CC(=O)N2CCCCC2)O[C@@H]1CO)c1ccccn1	-31.2	0.5	13.4	.	.	.	.
COc1ccc(CNC(=O)C[C@@H]2CC[C@@H]3[C@H](COc4ccc(NC(C)=O)cc4C(=O)N3C)O2)cc1	77.9	12.2	5.6	.	.	.	.
O=C(Nc1ccccc1F)N1C[C@@H]2[C@H](c3ccccc31)[C@H](CO)N2C(=O)C1CCOCC1	107.1*	-1.1	-78.5	-59.9	-15.9	-6.7	-15.2
C[C@@H]1CN([C@@H](C)CO)S(=O)(=O)c2ccc(-c3cccc(C(=O)N(C)C)c3)cc2O[C@@H]1CN(C)Cc1ccc2c(c1)OCO2	.	2.3	-55.3	.	.	.	.
CCS(=O)(=O)Nc1ccc2c(c1)C(=O)N(C)C[C@@H](OC)[C@@H](C)CN(C)[C@@H](C)CO2	38.7	-0.7	8.7	.	.	.	.
CCC(=O)N1C[C@H]2[C@@H](c3ccccc31)[C@H](CO)N2Cc1cc(F)ccc1F	39.0	-1.9	3.6	.	.	.	.
CCC(=O)N1CC(=O)N2[C@H](CO)[C@@H](c3ccc(C#CC4CCCCC4)cc3)[C@H]2C1	.	48.4	-11.4	.	.	.	.
C[C@@H]1CCCCO[C@@H](CN(C)S(=O)(=O)c2ccc(F)cc2)[C@H](C)CN([C@@H](C)CO)C(=O)c2cc(NC(=O)CCC(F)(F)F)ccc2O1	4.6	0.0	.	.	.	.	.
C[C@@H]1CCCCO[C@@H](CN(C)C(=O)Cc2ccccc2)[C@@H](C)CN([C@H](C)CO)C(=O)c2cc(NC(=O)Cc3ccccc3)ccc2O1	-10.0	-3.3	-52.6	.	.	.	.
O=C(C1CCCC1)N1CC[C@H]2[C@H](CO)Nc3ccc(-c4cccc(F)c4)cc3[C@H]21	.	28.3	-49.4	.	.	.	.
COc1ccc(NC(=O)Nc2ccc3c(c2)C(=O)N([C@H](C)CO)C[C@H](C)[C@@H](CN(C)Cc2ccc4c(c2)OCO4)OCCCC[C@@H](C)O3)cc1	53.5	8.8	-65.2	.	.	.	.
C[C@@H]1CN([C@H](C)CO)S(=O)(=O)c2ccc(-c3ccc(F)cc3)cc2O[C@@H]1CN(C)C(=O)Nc1ccc(F)cc1	120.1*	.	-27.2	106.9*	66.2	6.6	48.7*
C[C@@H]1CN([C@@H](C)CO)C(=O)Cc2cc(NC(=O)Nc3ccc(C(F)(F)F)cc3)ccc2O[C@H]1CN(C)S(=O)(=O)c1ccccc1	.	0.6	-24.4	.	.	.	.
CO[C@@H]1CN(C)C(=O)c2ccc(NS(C)(=O)=O)cc2OC[C@H](C)N(C(=O)c2ccc3c(c2)OCO3)C[C@H]1C	32.3	-1.1	9.5	.	.	.	.
SMILES	T cruzi growth-1	C diff HTS	Pf Dd2 growth	T cruzi growth-2	T cruzi growth-3	NIH3T3 tox	NIH3T3 tox 2
COC(=O)C[C@@H]1C=C[C@H](NC(=O)Nc2ccc(C(F)(F)F)cc2)[C@@H](CO)O1	-8.2	.	11.8	.	.	.	.
Cc1cccc(-c2ccc([C@@H]3[C@H]4CN(S(=O)(=O)c5cccs5)CCCCN4[C@H]3CO)cc2)c1	97.6*	0.7	9.9	107.4*	74.8	24.8	59.8*
O=C(C[C@H]1CC[C@H](NC(=O)Nc2ccc3c(c2)OCO3)[C@H](CO)O1)NCc1ccc(F)cc1	20.5	2.2	6.4	.	.	.	.
CC(C)CC#Cc1ccc2c(c1)O[C@H](CN(C)Cc1cccc(F)c1)[C@H](C)CN([C@@H](C)CO)S2(=O)=O	75.9	23.3	-72.3	.	.	.	.
O=C(NCC[C@@H]1CC[C@@H](NC(=O)c2ccc3c(c2)OCO3)[C@H](CO)O1)Nc1ccc(Cl)cc1	.	-5.8	-19.3	.	.	.	.
C[C@@H]1CN([C@H](C)CO)C(=O)c2cc(NS(=O)(=O)c3ccc(Cl)cc3)ccc2O[C@@H](C)CCCCO[C@H]1CN(C)C(=O)Nc1ccccc1	?	0.8	-66.3	100.6*	28.0	-44.2	-23.5
CCC(=O)N1CC[C@@H]2[C@H](CO)Nc3ccc(C#Cc4ccc(F)cc4)cc3[C@@H]21	106.0*	-10.1	12.1	104.9*	73.7	18.2	50.0*
CCCC#Cc1ccc2c(c1)O[C@H](CN(C)Cc1ccccn1)[C@@H](C)CN([C@@H](C)CO)S2(=O)=O	?	-8.3	.	99.4*	?	22.1	103.3*
C[C@@H]1CN([C@@H](C)CO)C(=O)c2cc(C3=CCCCC3)cnc2O[C@@H]1CN(C)Cc1cccc(F)c1	111.9*	16.2	-0.6	98.2*	54.5	3.6	43.5*
